Here are results for 40 compounds from PubChem BioAssay (EPA / NIEHS).

The source made the active and inactive calls. Rule for the calls: active = hit-call score of the fitted dose curve at least 0.9, where 1 is the maximum; inactive = score below 0.9.

The nature of the test: APR_HepG2_CellCycleArrest_1hr: Apredica 1-hour HepG2 Assay for Cell Cycle Arrest (AID 2282666). Particulars: high-content imaging, actives raise or lower the signal. The procedure: APR_HepG2_1hr is a cell-based, multiplexed-readout assay that uses HepG2, a human liver cell line, with measurements taken at 1 hour after chemical dosing in a 384-well plate.APR_HepG2_CellCycleArrest_1hr is one of 10 assay component(s) measured or calculated from the APR_HepG2_1hr assay. It is designed to make measurements of cell phenotype, a form of morphology reporter, as detected with fluorescence intensity signals by HCS Fluorescent Imaging technology.Data from the assay component APR_HepG2_CellCycleArrest_1hr was analyzed into 1 assay endpoint. This assay endpoint, APR_HepG2_CellCycleArrest_1hr, was analyzed with bidirectional fitting relative to DMSO as the negative control and baseline of activity. Using a type of morphology reporter, measures of all nuclear dna for gain or loss-of-signal activity can be used to understand the signaling at the pathway-level as they relate to the gene . Furthermore, this assay endpoint can be referred to as a primary readout, because this assay has produced multiple assay endpoints where this one serves a signaling function. To generalize the intended target to other relatable targets, this assay endpoint is annotated to the cell cycle intended target family, where the subfamily is arrest.
Cells were treated with dimethyl sulfoxide (DMSO) as a solvent control at a final concentration of 0.5% v/v or with compounds in DMSO with a resulting final DMSO concentration of 0.5% v/v. Compound treatment was done at concentrations of 0.39, 0.78, 1.56, 3.12, 6.24, 12.5, 25, 50, 100, and 200 uM in duplicate on each plate. Cells were treated with compounds for 1, 24, or 72 hr. Carbonyl […] m-chloro-phenylhydrazone (CCCP) and taxol were used as positive controls for mitochondrial function and cytoskeletal stability, respectively; DMSO served as the negative control for this experiment. Cells were fixed by the direct addition of 50 uL formaldehyde in Hank's Balanced Salt Solution (HBSS) to a final concentration of 3.7%. After incubation in the fixation medium for 30 min at room temperature (293-298 K), cells were rinsed twice with HBSS and treated with cell permeabilization buffer (16 uL of 0.5% Triton X-100) for 10 min at room temperature (293-298 K) before labeling. For mitochondrial membrane potential and mitochondrial measurements, pre-fixed cells were incubated with 50 uL of MitoTracker Red CMXRos (Invitrogen) at a concentration of 250 nM for 30 min before fixation. In the remaining cases, post-fixed cells were labeled by incubation with a multiplexed mixture of primary antibodies in HBSS for 60 min at room temperature (293-298 K) to detect immunoreactivity of c-Jun (1:500), phospho-histone H3 (1:100), phospho-histone H2A.x (1:200), p53 (1:400), alpha-tubulin (1:200) and Hoechst 33342 (2 ug/mL). Cells were labeled for multiplexed imaging on two separate plates: a) Hoechst 33342, MitoTracker Red, phospho-histone H3, and alpha-tubulin, and b) Hoechst 33342, phospho-histone H2A.x, and c-Jun. A final rinse with HBSS (50 uL) was performed before analysis. The primary and secondary antibodies for the proteins were phospho-histone H3 (rabbit anti-phospho-histone H3 and FITC-donkey anti-rabbit IgG), phospho-histone H2A.x (mouse anti-phospho-histone H2A.x and FITC-donkey anti-mouse IgG), c-Jun (rabbit anti-phospho-c-Jun and Cy3-donkey anti-rabbit IgG), p53 (sheep anti-p53 and Cy5-donkey anti-sheep IgG), alpha-tubulin (mouse anti-alpha-tubulin and Cy5-donkey anti-mouse IgG). These antibodies are available as the CellCiphr HepG2 assay kit (Millipore).Digital images of each well were captured using a Cellomics ArrayScan VTI (Thermo Scientific Cellomics) (0.8 NA objective, 0.63x optical coupler, and XF-93 filter set) at 20x magnification. The images were acquired using the autofocus feature of the ArrayScan instrument, which entails the following steps. First, the camera focuses on channel 1 (Hoechst 33342), where nuclei are identified. Second, a Z offset of 1 um is used for capturing mitochondria (MitoTracker Red). […]
The term AC50 denotes the concentration giving half of the maximal activity seen. On to `Oc1ccc(Cl)cc1Cc1ccccc1`, for which the concentration at half-maximal activity (AC50) was 114 µM (active).
For the compound `COP(=S)(OC)Oc1ccc(SC)c(C)c1`, the result was inactive.
In the case of `C[C@H]1[C@H](c2ccc(Cl)cc2)SC(=O)N1C(=O)NC1CCCCC1`, the call was inactive.
The same measure, in the same setting: in the case of `CCS(=O)(=O)c1cccnc1S(=O)(=O)NC(=O)Nc1nc(OC)cc(OC)n1` it was “inactive”; in that of `Cc1cc(C)nc(NC(=O)NS(=O)(=O)c2ccccc2C(=O)OC2COC2)n1`, “inactive”; in that of `C#CCN1C(=O)COc2cc(F)c(N3C(=O)C4=C(CCCC4)C3=O)cc21`, “inactive”.
For the compound `CCc1ccc(C(=O)NN(C(=O)c2cc(C)cc(C)c2)C(C)(C)C)cc1`, the result was inactive.
On to `N#CN`, for which the compound was classed as inactive.
Same read-out and setting: in the case of `COC(=O)c1ccccc1S(=O)(=O)NC(=O)N(C)c1nc(C)nc(OC)n1` it was “inactive”.
On to `O=[N+]([O-])/N=C1\NCCN1Cc1ccc(Cl)nc1`, for which the outcome was inactive.
Take `CC(C)OC(=O)Nc1cccc(Cl)c1`: the compound was called inactive.
As to `O=C1c2ccccc2C(=O)N1SC(Cl)(Cl)Cl`, the compound was classed as inactive.
Consider `CCC(C)(NC(=O)c1cc(Cl)c(C)c(Cl)c1)C(=O)CCl` (stereo not given), for which the result was inactive.
Consider `OCCOc1ccccc1`, for which the compound was called inactive.
As to `Cc1[nH]c(=O)n(C(C)(C)C)c(=O)c1Cl`, the compound was classed as inactive.
`CNC(=O)/C=C(\C)OP(=O)(OC)OC`: the outcome was inactive.
Turning to `[2H]C1([2H])[n+]2ccccc2-c2cccc[n+]2C1([2H])[2H]`, the result was inactive.
On to `Clc1ccccc1-c1nnc(-c2ccccc2Cl)nn1`, for which the compound was classed as inactive.
For `CCN(CC)C(=O)SCc1ccc(Cl)cc1`, the call was inactive.
For the compound `CCOC1Oc2ccc(OS(C)(=O)=O)cc2C1(C)C` (stereo not given), the compound was classed as inactive.
In the case of `CC(C)N(C(=O)COc1nnc(C(F)(F)F)s1)c1ccc(F)cc1`, the compound was called inactive.
As to `CC1(c2ccc(Oc3ccccc3)cc2)OC(=O)N(Nc2ccccc2)C1=O` (stereo not given), the call was inactive.
Still for that read-out and setting: in the case of `COc1nn(CSP(=S)(OC)OC)c(=O)s1` it was “inactive”; in that of `ClC1C(Cl)C(Cl)C(Cl)C(Cl)C1Cl` (stereo not given), “inactive”; in that of `CNC(=O)Oc1cccc(N=CN(C)C)c1`, “inactive”.
On to `CCCN(CCC)c1c([N+](=O)[O-])cc(C(F)(F)F)cc1[N+](=O)[O-]`, for which the result was inactive.
Regarding `COP(=O)(OC)OC=C(Cl)Cl`, the call was inactive.
With `CC[C@H](C)[C@H]1O[C@]2(C=C[C@@H]1C)C[C@@H]1C[C@@H](C/C=C(\C)[C@@H](O[C@H]3C[C@H](OC)[C@@H](O[C@H]4C[C@H](OC)[C@@H](O)[C@H](C)O4)[C@H](C)O3)[C@@H](C)/C=C/C=C3\CO[C@@H]4[C@H](O)C(C)=C[C@@H](C(=O)O1)[C@]34O)O2` (tested in a mixture with another compound), the compound was classed as inactive.
In the case of `O=[N+]([O-])c1c(Cl)c(Cl)c(Cl)c(Cl)c1Cl`, the outcome was inactive.
Regarding `CCC(C)(C)C(=O)OC1=C(c2ccc(Cl)cc2Cl)C(=O)OC12CCCCC2`, the call was inactive.
`O=C(NC(=O)c1c(F)cccc1F)Nc1ccc(OC(F)(F)C(F)OC(F)(F)F)c(Cl)c1` (stereo not given): the compound was called inactive.
For `CCOCN(C(=O)CCl)c1c(C)cccc1CC`, the result was inactive.
With `O=C(Nc1ccccc1)Nc1cnns1`, the result was inactive.
For the compound `COc1cc(OC)nc(NC(=O)NS(=O)(=O)c2cc(NC=O)ccc2C(=O)N(C)C)n1`, the outcome was inactive.
Consider `O=C(O)CCCOc1ccc(Cl)cc1Cl`, for which the outcome was inactive.
For `O=C(O)COc1ccc(Cl)cc1Cl`, the compound was classed as inactive.
For the compound `CN1CSC(=S)N(C)C1`, the compound was classed as inactive.
On to `N#Cc1c(Cl)c(Cl)c(Cl)c(C#N)c1Cl`, for which the compound was classed as inactive.
Regarding `Oc1cc(Cl)ccc1Oc1ccc(Cl)cc1Cl`, the half-maximal activity concentration (AC50) was 118 µM (active).
Regarding `CNC(=O)Oc1ccccc1OC(C)C`, the compound was classed as inactive.
